This is a sample that favours compounds with a hit; in the whole collection about 1.4% have one here.
Statin myotox sup: protects C2C12 myotubes from simvastatin toxicity. actives 0.78% (n = 330,000). ATP luminescence, 48 h; scaled: DMSO 0, geranylgeraniol control 100. rescue of ATP level, % at 7.49 µM;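 active = mean ATP rescue above about 67%, or every replicate alone reaching that limit, limit read from the data, passing the limit was not always enough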;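 note: myotubes were challenged with 10 µM simvastatin during compound exposure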
ARNT TACC3 PPI: disruptors of human ARNT/TACC3 interaction; actives 0.66% (n = 390,000); AID 623870; AlphaScreen His-ARNT PAS-B/GST-TACC3 binding, luminescence; TACC3 fragment carries E629A point mutation; inhibition, % at 9.99 µM; Q9Y6A5;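 active = mean inhibition of replicates at least 50% and at least half of replicates each reaching 50%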
PglD DTNB: inhibitors of Campylobacter jejuni PglD acetyltransferase; purified PglD enzyme, DTNB colorimetric CoA detection; inhibition, % at 12.5 µM; actives 0.098% (n = 360,000); in the data active = inhibition above about 16%, passing the limit was not always enough
CFTR F508del cor: correctors of CFTR F508del function in bronchial epithelial cells; actives 0.36% (n = 350,000); CFBE cells, YFP halide quenching; stimulated with forskolin plus potentiator P3; % fluorescence drop versus neutral controls; activity (quench increase), % at 7.58 µM; AID 720511;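 active = mean added fluorescence quench of at least 8% versus neutral control, with both replicates also reaching 8%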;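 note: cells transiently co-express mutant CFTR-F508del with the halide-sensitive YFP; corrector assay measuring rescue of mutant channel to the surface after 24 h compound exposure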
Large screens that a line does not name were inactive.

C=CCc1c(C)[nH]c2ccc(C)cc2c1=O	Statin myotox sup 95 (no result: CFTR F508del cor)
Cn1c(CNC(=O)c2ccco2)nnc1SCC(=O)N1c2ccccc2Sc2ccccc21	Statin myotox sup 93.5 (no result: CFTR F508del cor)
Nc1nn(S(=O)(=O)c2cccc3nsnc23)cc1-c1ccc(Br)cc1	Statin myotox sup 95.5 (no result: CFTR F508del cor)
COc1ccc(CCC(=O)N2CCN(S(=O)(=O)c3ccc(OC(F)(F)F)cc3)CC2)cc1	CFTR F508del cor 15.7 (no result: ARNT TACC3 PPI)
COc1ccc(N(C(=O)c2ccn[nH]2)C(C(=O)NC(C)(C)C)c2ccc(F)cc2)cc1 (configuration not stated)	Statin myotox sup 88 (no result: CFTR F508del cor)
C[C@H](NC(=O)C[C@H]1C=C[C@@H](NC(=O)C2CCC2)[C@@H](CO)O1)c1ccccc1	none
Cc1ccc(NC(=O)CSCC(=O)Nc2ccc(N3CCOCC3)cc2N2CCOCC2)cc1	none
CC(C)C#Cc1cnc2c(c1)C(=O)N([C@H](C)CO)C[C@@H](C)[C@H](CN(C)C(=O)Nc1cc(F)ccc1F)O2	none
COc1cc(C(=O)Nc2ccc3c(c2)OCO3)ccc1-n1cnnn1	none (no result: CFTR F508del cor)
C[C@H](CO)N1C[C@H](C)[C@H](CN(C)S(=O)(=O)c2ccc(C#N)cc2)Oc2ncc(C#Cc3cccc(F)c3)cc2C1=O	none
N#Cc1c(=O)c2nc(NCCCO)ncc2n2c(=O)c3ccccc3[nH]c12	none (no result: Statin myotox sup, PglD DTNB)
Cn1c(CN2CCOCC2)nnc1SCC(N)=O	none (no result: CFTR F508del cor)
COCC#Cc1ccc2c(c1)O[C@H](CN(C)CC1CCOCC1)[C@@H](C)CN([C@@H](C)CO)S2(=O)=O	none
COc1ccc(-c2cc(C3CC3)nc(N)c2C#N)cc1	none
COc1ccc(C(=O)N2C[C@H]3[C@@H](c4ccccc42)[C@@H](CO)N3C(=O)NC(C)C)cc1	none
CC(C)[C@H](NC(=O)NCCc1ccccc1)C(=O)O	Statin myotox sup 92.0 (no result: CFTR F508del cor)
Cc1cccc2cc(COC(=O)c3cccnc3)c(=O)[nH]c12	Statin myotox sup 101.7 (no result: PglD DTNB, CFTR F508del cor)
CCO[C@@H]1OC(C(=O)N2CCN(C)CC2)=C[C@H](c2ccccc2)[C@H]1CCCO	none (no result: Statin myotox sup)
Cn1c(SCc2nc(-c3ccc(Cl)cc3)no2)nnc1-c1cccs1	Statin myotox sup 84 (no result: CFTR F508del cor)
O=C(N/N=C/c1ccccn1)c1ccc(Br)o1	ARNT TACC3 PPI 69 (no result: CFTR F508del cor)
NC1=NC(=Nc2ccc(Cl)cc2)c2ccccc21	none (no result: Statin myotox sup)
COc1cccc(NC(=O)CSc2nnc(-c3cc(-c4ccccn4)nc4ccccc34)o2)c1	Statin myotox sup 83 (no result: CFTR F508del cor)
CN(C(=O)c1ccc(NC(=O)Cc2ccc(NC(=O)C3CCN(C(=O)CCc4ccccc4)CC3)cc2)cc1)C1CCCC1	none
Cc1cc(Cl)ccc1OC(C)C(=O)Nc1ccccc1N1CCOCC1 (configuration not stated)	Statin myotox sup 94 (no result: CFTR F508del cor)
C[C@H]1CN([C@@H](C)CO)C(=O)c2cc(-c3ccncc3)cnc2O[C@@H]1CN(C)Cc1ccc(Oc2ccccc2)cc1	none
Cc1ccc(C(=O)Nc2c(C(=O)N3CCOCC3)cnn2-c2ccccc2)cc1	Statin myotox sup 111 (no result: CFTR F508del cor)
Clc1ccc(/C=N/c2c(-c3ccco3)nc3ccccn23)cc1	none (no result: CFTR F508del cor)
Nc1[nH]nc2ncc3cc4ccccc4nc3c12	CFTR F508del cor 11.7 (no result: Statin myotox sup, PglD DTNB)
N#C[C@H]1[C@@H](c2ccccc2-c2ccc(F)cc2)[C@@H](CO)N1C(=O)NC1CCCC1	none (no result: Statin myotox sup, ARNT TACC3 PPI, PglD DTNB)
Cc1ccc(NC(=O)c2cccc(OCc3c(C)noc3C)c2)cc1	Statin myotox sup 105 (no result: ARNT TACC3 PPI, CFTR F508del cor)
C[C@@H](NC(=O)C[C@@H]1CC[C@H]2[C@@H](COC[C@H](O)CN2C)O1)c1ccccc1	none
Cc1ccc(-c2nnn(CC(=O)N(CCCO)C(C(=O)NC3CCCC3)c3ccc(Cl)cc3)n2)o1 (configuration not stated)	Statin myotox sup 80
CO[C@@H]1CN(C)C(=O)c2cc(NS(=O)(=O)Cc3ccccc3)ccc2OC[C@@H](C)NC[C@H]1C	none
CCCc1cc(=O)oc2cc(C)cc(OCc3nn[nH]n3)c12	none (no result: CFTR F508del cor)
Clc1cccc(-c2ccc(CNCc3ccccn3)o2)c1	ARNT TACC3 PPI 74 (no result: CFTR F508del cor)
COC(=O)C1=CN(c2ccc(N3CCOCC3)cc2)C(N)=C(C#N)C1c1ccccc1 (configuration not stated)	none (no result: Statin myotox sup, ARNT TACC3 PPI, PglD DTNB)
Cc1ccc(C2C(=O)N(C3CCC(C)CC3)CC(=O)N2C2CCCC2)cc1 (configuration not stated)	Statin myotox sup 124 (no result: CFTR F508del cor)
C[C@@H]1CN([C@@H](C)CO)C(=O)c2cccc(NC(=O)CCCCCC(=O)Nc3ccccc3N)c2O[C@@H]1CN(C)C	none (no result: Statin myotox sup, ARNT TACC3 PPI, PglD DTNB)
O=C(CN(Cc1ccccc1)S(=O)(=O)c1ccccc1)N/N=C/c1ccc([N+](=O)[O-])cc1	none (no result: Statin myotox sup, CFTR F508del cor)
COc1cc(/C=C2/C(=O)N(c3ccc(Br)cc3)N=C2C)cc(OC)c1OC	none (no result: CFTR F508del cor)
CCCCSC1(SCCCC)N=C(N)C2(C#N)C(c3ccccc3)NC(C)=CC12C#N (configuration not stated)	ARNT TACC3 PPI 56 (no result: CFTR F508del cor)
O=C(N/N=C\c1c(O)ccc2ccccc12)c1cncc(Br)c1	CFTR F508del cor 35
Cc1noc(C)c1S(=O)(=O)Nc1ccc2c(c1)C(=O)N([C@H](C)CO)C[C@@H](C)[C@@H](CN(C)C(=O)Nc1ccc(C(F)(F)F)cc1)OCCCC[C@@H](C)O2	none (no result: Statin myotox sup)
COc1ccc(NC(=O)Nc2cccc3c2O[C@@H](CN(C)C(=O)Nc2cccc4ccccc24)[C@@H](C)CN([C@@H](C)CO)C3=O)cc1	none
COc1ccc(CN=CC2=C(O)CNC2=O)cc1OC	Statin myotox sup 94 (no result: CFTR F508del cor)
O=C1NC(=NCc2ccccc2)S/C1=C\c1ccccc1	none (no result: Statin myotox sup, ARNT TACC3 PPI, CFTR F508del cor)
O=C(C1COc2ccccc2O1)N1CCCC1 (configuration not stated)	none (no result: CFTR F508del cor)
O=C(CSC(=S)N1CCOCC1)c1cc2ccccc2oc1=O	ARNT TACC3 PPI 48 (no result: CFTR F508del cor)
C=CCn1c(SCC(=O)Nc2ccc(N(C)C)cc2)nnc1-c1cccc(C)c1	Statin myotox sup 83.6 (no result: CFTR F508del cor)
CC(=O)N1CCC(=NNc2ncc(C(F)(F)F)cc2Cl)CC1	ARNT TACC3 PPI 47.8 (no result: Statin myotox sup, PglD DTNB)
COCC(=O)Nc1ccc2c(c1)OC[C@H](C)NC[C@H](C)[C@@H](OC)CN(C)C2=O	none (no result: Statin myotox sup, ARNT TACC3 PPI, PglD DTNB)
CCCC(=O)NC(NC(=S)Nc1ccc(N=Nc2ccccc2)cc1)C(Cl)(Cl)Cl (configuration not stated)	CFTR F508del cor 8.6 (no result: Statin myotox sup)
CC1CC/C(=C\c2ccc3c(c2)OCO3)C(=O)/C1=C/c1ccc2c(c1)OCO2 (configuration not stated)	Statin myotox sup 207 (no result: CFTR F508del cor)
O=C(O)C1=C[C@@H](C2CCCC2)C[C@@H](OCCCCO)O1	ARNT TACC3 PPI 61.1 (no result: Statin myotox sup)
COCCNC(=O)C1CCCN(C(=O)c2ccc3sccc3c2)CC1 (configuration not stated)	CFTR F508del cor 8.5 (no result: ARNT TACC3 PPI)
COC(=O)Cn1cc(C(=O)OC)c2ccccc21	Statin myotox sup 98.4 (no result: CFTR F508del cor)
COc1ccc(S(=O)(=O)Nc2ccc3c(c2)C(=O)N([C@H](C)CO)C[C@@H](C)[C@H](CN(C)S(=O)(=O)c2ccc(F)cc2)OCCCC[C@H](C)O3)cc1	Statin myotox sup 159
COc1cc2c(cc1OC)C(c1cccs1)N(C(=O)C(C)C)CC2 (configuration not stated)	none (no result: CFTR F508del cor)
CC(C)CC#Cc1cnc2c(c1)C(=O)N([C@H](C)CO)C[C@H](C)[C@@H](CN(C)C(=O)Cc1ccccc1)O2	Statin myotox sup 77
O=C(CCn1cccc1)NC1CCCc2ccccc21 (configuration not stated)	Statin myotox sup 152.4 (no result: CFTR F508del cor)
COCCN=C1N[C@@H](c2ccccc2)C(C(=O)OC)=C(C)N1Cc1ccccc1	Statin myotox sup 110.1

Source: PubChem (Broad Institute)
